Test results taken from PubChem BioAssay.

Test system: Chordin-like protein 2 (CHRDL2)
Assay: compounds binding chordin-like 2 – biochemical, small-molecule microarray, 635 nm fluorescence, primary screen (AID 1126);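 note: printed compound slides probed with Chrdl2 protein at 4 µg/mL for 1 h at 4 C; score merges 667 nm emission intensity with signal to noise over three replicate slides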
Details: fluorescence 635 nm, higher = more signal

Structure (SMILES) | composite z-score
COC(=O)[C@@]1(Cc2ccc(F)cc2)[C@H]2c3cc(C(=O)N4CCCC4)n(CCc4ccc(OC)c(Br)c4)c3C[C@H]2CN1C(=O)c1ccccc1 | -1.39
Cc1c(NC(=O)/C(C#N)=C/C=C/c2ccccc2)c(=O)n(-c2ccccc2)n1C | 0.427
C=C(C(=O)CC[C@@H](OC(=O)c1cccnc1)c1ccc(OCCO)cc1)C(C)C | 0.606
O=c1cccc(-c2cccc3ccccc23)o1 | -0.671
Cc1ccc(S(=O)(=O)N2CC(C(=O)O)=CCC2c2ccccc2)cc1 (stereo not given) | -1.74
O=S(=O)(NCCCO)c1ccc(Br)cc1 | 0.678
C=CCOC(=O)[C@@H]1[C@H]2C(=O)O[C@H](c3ccccc3)[C@H](c3ccccc3)N2[C@H](c2ccc(OCCOC(=O)[C@H]3C[C@H]4C(=O)N[C@@H](Cc5ccccc5)C(=O)N4[C@H]3c3ccc(O)cc3)cc2)[C@@]12C(=O)Nc1ccc(I)cc12 | 1.12
C=CCNC(=O)[C@H]1[C@@H]2C(=O)O[C@@H](c3ccccc3)[C@@H](c3ccccc3)N2[C@@H](c2ccc(O)cc2)[C@]12C(=O)Nc1ccc(C#Cc3ccc(OC)cc3)cc12 | 0.704
C[N+](C)(C)CCCC[C@@H]1NC(=O)[C@H]2C[C@@H](C(=O)O)[C@@H](c3cccc(OCCO)c3)N2C1=O | 1.17
Cn1c2c(c3ccccc31)C(=O)C1NC2C=CC1(C)C(=O)OCc1ccccc1 (stereo not given) | -2.55
CCCCC(=C=CC[C@H](O)c1ccccc1OCCO)C[C@H](O)c1cc(Cl)cc(Cl)c1O | -0.473
COc1c(C)cc(-c2cc3c(c(-c4ccccc4)n2)[Si](C(C)C)(C(C)C)O[C@H]3c2ccccc2)cc1C | 0.613
C=CCN1Cc2ccccc2C[C@]2(N=C(c3ccc(OCCCO)cc3)O[C@@H]2c2ccccc2)C1=O | 1.14
O=C(N1CCCCC1)[C@]1(CCS(=O)(=O)c2ccccc2)N=C(c2ccc(OCCCO)cc2)O[C@@H]1c1ccccc1 | -0.457
COc1ccc([Si](C)(C)[C@@H]2[C@@H](CCO)O[C@]3(C(=O)N(Cc4ccccc4)c4ccc(N(C=O)c5ccccc5)cc43)[C@H]2C)cc1 | -0.15
Cc1ccc(S[C@]2(C(=O)NCCCN(C)C)CC(=O)N(C(C)C)[C@@H]2c2ccc(CO)cc2I)cc1 | -0.0376
C=C(COC)C(=O)CC[C@H](OC(=O)c1cccnc1)c1ccccc1OCCO | 0.906
CC(c1ccccc1)C(O)C1C=CC2C(=O)N(Cc3ccccc3)C(=O)C2N1n1cnnc1 (stereo not given) | -0.226
CN1C(=O)C2C=CC(C(O)C(C)(C)C)N(Nc3ccccc3)C2C1=O (stereo not given) | -0.156
CS(=O)(=O)CCOC(=O)C1=CC(c2ccc(CO)cc2)=CC(c2cccs2)N(Cc2cccc(OC(F)(F)F)c2)C=C1C(=O)OCCS(C)(=O)=O (stereo not given) | 0.217
Cc1ccc([C@H]2C(C(=O)O)=C[C@@H](C(C)C)N2S(=O)(=O)c2ccc(C)cc2)cc1 | -0.209
COC(=O)[C@@]1(Cc2ccc(OC)cc2)[C@H]2c3cc(C(=O)N(C)C)n(Cc4ccc(OC)c(OC)c4)c3C[C@H]2CN1C(=O)c1ccccc1 | -0.885
CN1C(=O)C2C=CC(C(O)C=Cc3ccc([N+](=O)[O-])cc3)N(N3CCCCC3)C2C1=O (stereo not given) | 0.57
C=CCOC(=O)[C@H]1[C@@H]2C(=O)O[C@@H](c3ccccc3)[C@@H](c3ccccc3)N2[C@@H](c2ccc(OCCOC(=O)[C@H]3C[C@H]4C(=O)N[C@@H](CCCC[N+](C)(C)C)C(=O)N4[C@H]3c3ccc(O)cc3)cc2)[C@]12C(=O)Nc1ccccc12 | 0.518
[N-]=[N+]=Nc1ccccc1[C@@H]1OC(c2ccc(OCCCO)cc2)=N[C@]1(CCS(=O)(=O)c1ccccc1)C(=O)N1CCCCC1 | -0.74
